Most compounds without a hit are left out; they make up all but 11% or so of the library.
BAZ2B inh = inhibitors of human BAZ2B bromodomain. Potency, µM (series often up to 114 µM), inactives show at the highest dose activity change, negative = inhibition, usual class: inhibitors. AlphaScreen BAZ2B-H3K14Ac peptide displacement. AID 504333. actives 4.4% (n = 360,000); also: % is scaled to controls: 0 for no effect and ±100 for the full control effect; nearly all actives have a fitted effect of over 60% in size
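BAZ2B (50 nM) with biotin-H3(5-23)K14Ac peptide (50 nM) in PBS pH 7.4, 0.01% Tween-20, preformed 30 min, then compound 30 min at room temperature; top concentration 110uM. AlphaScreen streptavidin donor/nickel chelate acceptor beads (10 ug/mL final), 20 min dark, signal read.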
G9a inh = inhibitors of human histone lysine methyltransferase G9a | Potency, µM (doses to about 102 µM), inactives show at the highest dose activity, negative = inhibition, usual class: inhibitors | Q96KQ7 | G9a H3K9 monomethylation, AlphaScreen, 2 h | actives 8.8% (n = 350,000); also: % is scaled to controls: 0 for no effect and ±100 for the full control effect; nearly all actives have a fitted effect of over 75% in size
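Methyltransferase reactions run at room temperature for 2 h (20 nM enzyme, 500 nM biotin-H3K9 peptide, 20 uM SAM) after a 15 min compound preincubation; product detected by AlphaScreen beads and anti-H3K9me1 antibody.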
VDR inhibitor = vitamin D3 receptor (human) inhibition. P11473. VDR-SRC2-3 peptide fluorescence polarization, 2 h. Potency, µM, for inactives: max response, negative = inhibition, most hits filed as inhibitors. actives 0.93% (n = 400,000); also: % is scaled to controls: 0 for no effect and ±100 for the full control effect
Target sequence (P11473 whole entry, looked up): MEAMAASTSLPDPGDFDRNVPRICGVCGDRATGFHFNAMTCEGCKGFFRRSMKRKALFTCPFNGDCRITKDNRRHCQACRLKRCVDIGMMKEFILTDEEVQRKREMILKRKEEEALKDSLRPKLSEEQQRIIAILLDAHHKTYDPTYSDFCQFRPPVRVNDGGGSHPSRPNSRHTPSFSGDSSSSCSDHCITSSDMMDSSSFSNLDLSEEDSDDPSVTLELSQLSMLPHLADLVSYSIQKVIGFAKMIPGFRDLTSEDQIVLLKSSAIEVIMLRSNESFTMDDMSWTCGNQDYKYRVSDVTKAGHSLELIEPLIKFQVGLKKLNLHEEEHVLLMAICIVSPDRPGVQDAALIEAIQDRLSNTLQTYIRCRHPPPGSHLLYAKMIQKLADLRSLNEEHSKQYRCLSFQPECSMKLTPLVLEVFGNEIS
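VDR–SRC2-3 interaction, FP format. Cmpds 23 nl via pintool, brief spin, 2 h ambient incubation.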
JMJD2A Tudor = blocks the human JMJD2A Tudor domain. actives 4.4% (n = 390,000). AlphaScreen JMJD2A-Tudor / H3K4me3 peptide binding. Potency, µM (titrated, usually from 114 µM), for the others: top-dose activity change, negative = inhibition, most hits filed as inhibitors. AID 504339; also: % is scaled to controls: 0 for no effect and ±100 for the full control effect; nearly all actives have a fitted effect of over 50% in size
PLK1 PBD inh = blocks phosphopeptide binding to human PLK1 polo-box domain; P53350; Plk1 PBD binding of FITC phosphopeptide, fluorescence polarization; Potency, µM, for the others: max response, negative = inhibition, hits mostly inhibitors; actives 2.8% (n = 360,000); also: series mostly up to about 57 µM; % is scaled to controls: 0 for no effect and ±100 for the full control effect; nearly all actives have a fitted effect of over 65% in size
HP1b binding inh = HP1-beta chromodomain-methylated histone interaction inhibition. AID 540317. AlphaScreen HP1-beta / biotin-H3K9me3 peptide binding. Potency, µM (titrated, usually from 114 µM), inactives show at the highest dose activity change, negative = inhibition, most hits filed as inhibitors. actives 0.56% (n = 390,000). P83916; also: nearly all actives have a fitted effect of over 70% in size
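AlphaScreen: HP1-beta (50 nM) preformed 30 min with biotin-H3(1-18)K9me3 peptide (50 nM) in PBS pH 7.4, 0.01% Tween-20. Compound added for 30 min at RT, then streptavidin donor/nickel chelate acceptor beads (10 ug/mL) for 30 min.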
An asterisk follows results filed as active; ! = not confirmed by another sample; [ ] = remark or other dose. Calls follow the shape of the dose curve; as a rule, active = well fitted curve in the direction sought with a large enough effect; inconclusive = small, poorly fitted or top-dose-only effect, or another doubt; inactive = no such curve, though single readings can be large; an effect the other way counts as inactive or inconclusive. Potency is read from the fitted curve at half-maximal effect.

For CCC1CCCCN1C(=O)COC(=O)CSc1ccc(C(N)=O)cc1[N+](=O)[O-] (stereo not drawn) the results were BAZ2B inh 6.7%, G9a inh 3.3%[12.7 µM], VDR inhibitor 10.6%, JMJD2A Tudor -7.1%, PLK1 PBD inh -10.7% and HP1b binding inh 50.4%.
Screening O=S(=O)(c1cccc(C(F)(F)F)c1)N1CCN(CC(O)COCc2ccccc2)CC1 (stereo not drawn) returned VDR inhibitor 7.2%, JMJD2A Tudor 12.6µM*, PLK1 PBD inh -2.6% and HP1b binding inh inconclusive.
Screening NS(=O)(=O)c1cccc(Nc2nc3ccccc3nc2NS(=O)(=O)c2ccc(Cl)cc2)c1 returned VDR inhibitor 12.6%, JMJD2A Tudor -10.3%, PLK1 PBD inh 16.8µM* and HP1b binding inh 26.3%[57 µM].
For CC(=O)N1CCCC1c1nc2ccccc2n1Cc1ccccc1C (stereo not drawn) the results were BAZ2B inh -26.9%, G9a inh inconclusive, VDR inhibitor 16.1%, JMJD2A Tudor -30.1% and HP1b binding inh 19.8%.
Screening Cc1ccc(/C=C2\SC(=S)N(CCC(=O)NNS(=O)(=O)c3ccc(C)cc3)C2=O)cc1 returned BAZ2B inh -33.4%, G9a inh 9.2%[59 µM], VDR inhibitor -21.3%, JMJD2A Tudor -18.2%, PLK1 PBD inh 1.5% and HP1b binding inh 9.0%.
Screening Cc1ccc(/C=N/N2CCN(Cc3ccc(C)cc3)CC2)cc1 returned BAZ2B inh 35.5µM*, G9a inh inconclusive, VDR inhibitor -1.8%, JMJD2A Tudor inconclusive, PLK1 PBD inh -6.6% and HP1b binding inh -4.4%.
`O=C(CC1SC(N2CCOCC2)=NC1=O)Nc1ccc(Cl)cc1` (stereo not drawn) gave BAZ2B inh 6.9%, G9a inh 50.1µM*, VDR inhibitor 31.7%, JMJD2A Tudor 0.3%, PLK1 PBD inh -2.9% and HP1b binding inh 30.9%.
`Cc1cc(-c2csc(NC(=O)c3ccccc3C(F)(F)F)n2)c(C)n1Cc1ccccc1` gave BAZ2B inh 14.4%, G9a inh 44.7µM*, VDR inhibitor 6.7%, JMJD2A Tudor -17.1%, PLK1 PBD inh -6.8% and HP1b binding inh 3.6%.
`COc1cc(CN2CCC(C(=O)NCCC(C)C)CC2)ccc1OCc1ccccc1` gave BAZ2B inh -36.9%, G9a inh 50.1µM*, VDR inhibitor -9.1%, JMJD2A Tudor 28.2µM*, PLK1 PBD inh 5.5% and HP1b binding inh inconclusive.
OCCN(Cc1ccccc1)C(=S)Nc1ccc(Cl)cc1Cl was read as BAZ2B inh 13.1%, G9a inh 9.2%, VDR inhibitor -16.0%, JMJD2A Tudor inconclusive, PLK1 PBD inh inconclusive and HP1b binding inh -6.5%.
For O=C(OCc1cc(=O)n2c3c(sc2n1)CCCC3)c1cccc(NC(=O)c2ccccc2F)c1 the results were BAZ2B inh -8.6%, G9a inh 2.4%[59 µM], VDR inhibitor 9.9%, JMJD2A Tudor -6.0% and HP1b binding inh 10.9%.
For Cc1[nH][nH]c(=O)c1C(c1c(C)[nH][nH]c1=O)c1cn(Cc2cccc3ccccc23)c2ccccc12 the results were BAZ2B inh inconclusive, G9a inh 44.7µM*, VDR inhibitor -21.5%, JMJD2A Tudor -26.7%[11.4 µM], PLK1 PBD inh 7.52µM* and HP1b binding inh 28.2µM*.
For COc1ccccc1NS(=O)(=O)c1cc(NC(=O)C(C)(C)C)ccc1N1CCOCC1 the results were BAZ2B inh 3.7%, G9a inh 7.0%[0.501 µM], VDR inhibitor -22.4%, JMJD2A Tudor -5.5%, PLK1 PBD inh -1.4% and HP1b binding inh 21.9%.
For CC1(C)CC(=O)C2=C(C1)Nc1ccccc1N=C2 the results were BAZ2B inh -29.7% and G9a inh 8.91µM*.
`Cc1cccc(-n2ccnc2SCC(=O)N2CCCc3ccccc32)c1C` gave BAZ2B inh 50.1µM*, G9a inh inconclusive, VDR inhibitor -16.0%, JMJD2A Tudor inconclusive, PLK1 PBD inh 4.5% and HP1b binding inh -26.9%.
